# D1 potentiator: potentiators of human D1 dopamine receptor; P21728; 360,000 compounds, 0.036% hits; AID 504651; potentiation, % at 10 µM; HEK293 TREx D1 cells, calcium flux, dopamine EC20 potentiation; in the data active = potentiation above about 30%; also: 0% is about no effect
# Target sequence (P21728 whole entry, looked up): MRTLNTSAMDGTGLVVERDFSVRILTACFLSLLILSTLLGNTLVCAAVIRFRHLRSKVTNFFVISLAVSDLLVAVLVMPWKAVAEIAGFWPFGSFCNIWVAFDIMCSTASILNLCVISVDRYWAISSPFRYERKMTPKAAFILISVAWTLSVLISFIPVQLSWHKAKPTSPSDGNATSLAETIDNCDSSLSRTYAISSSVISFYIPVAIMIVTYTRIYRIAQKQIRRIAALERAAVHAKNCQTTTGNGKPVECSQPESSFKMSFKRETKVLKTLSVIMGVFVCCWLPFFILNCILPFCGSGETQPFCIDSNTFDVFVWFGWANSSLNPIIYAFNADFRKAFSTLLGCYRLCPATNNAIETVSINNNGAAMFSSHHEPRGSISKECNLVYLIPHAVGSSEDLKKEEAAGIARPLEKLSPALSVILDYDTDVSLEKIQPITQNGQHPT
# TRHR ag: activates the human TRH receptor | TRHR cells, calcium flux fluo-8, FDSS agonist mode | AID 493084 | 360,000 compounds, 0.18% hits | activation, % at 2 µM; also: 0% is about no effect
#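 Steps: seed TRHR cells overnight; add fluo-8 no-wash Ca dye, RT 30 min–1.5 h; record 10 s baseline; pin-transfer compounds; monitor fluorescence 1 cycle/s for the agonist window. Calcium increases flag candidate agonists.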
# TRHR enhancer: TRH receptor (human) allosteric enhancement; P34981; TRHR cells, fluo-8 calcium fluorescence, EC20 TRH enhancement; enhancement, % at 2 µM; 360,000 compounds, 0.66% hits; AID 493056; in the data active = enhancement above about 30%; also: 0% is about no effect
#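 TRHR-expressing cells loaded with fluo-8 calcium dye were read kinetically (ex 480/em 530) during compound addition, then stimulated with an EC20 of TRH (10 nM final). Enhancement of the Gq-mediated intracellular calcium response was scored.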
# D1 antag: human D1 dopamine receptor antagonism. P21728. HEK293 TREx D1 cells, calcium flux, dopamine EC80; stronger effect = lower value. activity change, negative = inhibition, % at 10 µM. 360,000 compounds, 3.2% hits. AID 504652; in the data active = activity change below about -30%; also: % is scaled to controls: 0 for no effect and ±100 for the full control effect
#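 Tetracycline-induced HEK293 T-REx cells with force-coupled D1 receptor were loaded with a no-wash calcium dye. Compound was added after a 10 s baseline and read kinetically for 180 s; EC80 dopamine was then added and calcium flux followed another 180 s.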
# D1 agonist: agonists of human D1 dopamine receptor. P21728. HEK293 T-REx D1 cells, calcium flux, agonist mode. activation, % at 2 µM. 360,000 compounds, 1% hits; also: 0% is about no effect
#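 Inducible HEK293 T-REx D1 cells, force-coupled to calcium signalling, were plated at 4000 cells/well with tetracycline and held overnight at 30 C. After no-wash calcium dye loading, compound-evoked calcium rise over 180 s flagged agonists.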
# Active calls of the source: *; . = no result shown; ! = a repeat was not active. Rows were chosen to be rich in hits. Some 4.7% of all compounds tested hit in one or more screens of this group. Rule as the data show it, unless noted: active = activation above about 30%; inactive = the rest.
SMILES,D1 potentiator,TRHR ag,TRHR enhancer,D1 antag,D1 agonist
CCOC(=O)c1c(C)[nH]c(C(=O)N(C)CC(=O)Nc2ccc(OC)cc2)c1C,4,0,7,-68*,1
Cc1ccc2c(c1)-c1nc(-c3ccccc3)cc(-c3ccccc3)c1CO2,-1,0,3,-6,-1
CCOC(=O)c1ccccc1NC(=O)CSc1nc(=O)[nH]c2c1CCCC2,-1,0,-1,.,0
Cc1ccc(N2CCN(C(=O)C3CCN(S(=O)(=O)c4ccc5c(c4)oc(=O)n5C)CC3)CC2C)cc1 (centres undefined),-3,-1,-3,-44*,12
COc1ccc(OC)c2c1C(=O)c1ccccc1C2=O,0,35*,-4,-1,31*
COc1ccc(S(=O)Cc2ccc(C(=O)N3CCN(c4cccc(C)c4C)CC3)o2)cc1 (centres undefined),1,0,-7,-42*!,11
CC(=O)OC1COC(N2CCc3ccccc32)C(OC(C)=O)C1OC(C)=O (centres undefined),1,0,36*,8,1
Cc1ccc(NC(=O)C2CCN(c3cnccn3)CC2)cc1,-12,0,-9,-20,-1
COc1ccc(NC(=O)CCc2c(C)nc3c(-c4ccccc4)c(C)nn3c2C)cc1Cl,-2,0,4,-19,5
C=CCn1c(CCCOc2ccc(Cl)cc2Cl)n[nH]c1=S,-4,0,-4,-46*,4
Cc1cc(C)cc(C(=O)OCC(=O)N2CCCCCC2)c1,-11,0,-17,-30*,0
Cc1ccc(N(C)C(=O)C2CCN(S(=O)(=O)c3ccc4c(c3)oc(=O)n4C)CC2)cc1,7,0,1,-14,-1
CC1=CC(C)(C)Nc2ccc(C)cc21,3,0,-4,4,1
CC1CCN(CCCCOc2ccc(C(=O)c3ccccc3)cc2)CC1,-9,1,-1,-14,21
COc1ccc(C(=O)/C(=C\c2ccco2)N2C=CC=CC2=C(C#N)C#N)cc1,-8,0,-7,-41*,9
O=C(CC1=NCCNC(c2ccccc2)C1)c1ccccc1O (centres undefined),-9,-1,-11,-41*,3
Cn1c(C(=O)NCCCN2CCN(c3ccccc3F)CC2)cc2c(=O)[nH]c3ccccc3c21,-8,0,-1,-40*,1
COC(=O)c1ccccc1NC(=O)c1nc(-c2ccc(Cl)cc2)n2c1CCCCC2,-4,1,35*,-10,0
O=C(NCCN1CCN(c2cccc(Cl)c2)CC1)C1COc2ccccc2C1 (centres undefined),-5,0,23,-86*,8
CCOc1ccc(NC(=O)C2=NN(c3ccccc3)C(=O)CC2)cc1S(=O)(=O)N1CCCCC1,-1,0,-3,-35*,5
COc1ccc2c(c1OC)C(=O)N1c3ccccc3SC21 (centres undefined),2,0,39*,-4,1
CCOc1ccc(NS(=O)(=O)c2ccc(NC(=S)NC(C)=O)cc2)cc1,-5,5,-6,-11,95*
CC(C)Oc1ccc(CNC(=O)c2ccc3nc(Cc4ccccc4)oc3c2)cc1,-1,1,1,-1,33*
Cc1ccc2nc(/C(C#N)=C/c3ccc(O)c(O)c3)[nH]c2c1,-3,15,8,-20,7
CCN(CC)c1ccc2cc(-c3nnc(-c4cccc(Cl)c4)o3)c(=O)oc2c1,38*,171*,28,-14,416*
SMILES,D1 potentiator,TRHR ag,TRHR enhancer,D1 antag,D1 agonist
O=C(NCc1ccc(F)cc1)C1CCN(S(=O)(=O)c2ccc3c(c2)CCCN3C(=O)C2CCC2)CC1,-3,-1,-9,4,0
C=CC(=O)NCC1OCCc2ccccc21 (centres undefined),1,0,2,4,1
O=C(CCc1ccccc1)Nc1cc2c(cc1Cl)OCCO2,-7,0,5,-30*,0
O=C1CSC(c2ccccn2)N1c1ccc(Cl)c(Cl)c1 (centres undefined),-4,-1,7,6,10
N=c1n(CCO)c2ccccc2n1CCOc1ccc(F)cc1,1,0,4,-10,-1
CCOC(=O)C1CCN(c2c(N3CCCC(C(=O)OCC)C3)c(=O)c2=O)CC1 (centres undefined),0,0,0,-14,1
Cc1cc(F)ccc1S(=O)(=O)Nc1ccc2c(c1)CCCN2C(=O)c1cccs1,0,-1,-3,-1,6
CCN(C(=O)c1cnc(N2CCOCC2)c2ccccc12)c1cc(C)ccc1C,-2,0,11,-43*,2
CCCN1CCN(c2nnc(-n3cccc3C(=O)Nc3ccccc3C(F)(F)F)s2)CC1,2,2,2,2,1
Cc1ccc(C(=O)Nc2ccc(N3CCN(C(=O)c4ccco4)CC3)cc2)cc1,2,-1,-10,-9,2
COc1ccc(C2CC(=O)N3CN(c4ccc(C)c(Cl)c4)CSC3=C2C#N)cc1 (centres undefined),-5,0,31*,-3,3
COc1ccccc1NS(=O)(=O)c1cccc(NC(=O)Nc2ccc(Cl)cc2)c1,-8,1,4,-16,15
O=c1c2ccccc2nc(/C=C/c2ccc(O)cc2)n1CCc1ccccc1,-7,2,-5,-41*,3
Cn1c2ccccc2c(=O)c2c(=O)n(-c3ccccc3)c(C3CCCCC3)nc21,19,-1,6,70,1
O=C(NCC(c1ccc(F)cc1)N1CCOCC1)c1ccccc1F (centres undefined),-9,0,-3,-39*,1
Cc1c(NS(=O)(=O)N2CCCC2)c(=O)n(-c2ccccc2)n1C,-6,0,-2,-52*,1
COc1ccc(-c2cc(C)no2)cc1S(=O)(=O)N1CC(C)Oc2ccccc21 (centres undefined),-2,2,1,-10,26
CCOc1ccccc1C(=O)Nc1ccc(C(=O)c2ccccc2)cc1,-5,-2,-11,-13,9
Cc1cc(Br)ccc1NC(=O)CN(C)C(=O)CCSc1ccc(F)cc1,-9,0,2,-35*,14
COc1ccc2[nH]c(=O)c(CN(Cc3cccnc3)C(=O)Nc3ccccc3)cc2c1,-4,-1,-2,-37*,0
CCCC(=O)n1nc(-c2ccco2)nc1NCc1ccccc1Cl,0,0,-2,-6,0
O=C(NCCc1ccccc1)C(=O)NCC1OCCCN1S(=O)(=O)c1cc(F)ccc1F (centres undefined),1,1,0,-15,2
CCN(CC)CCCn1c2c(c(SCC(=O)Nc3nccs3)nc1=O)CCC2,0,0,-6,-56*,2
COc1cc2c3nnc(-c4ccc(F)cc4)c-3cn(Cc3ccc(F)cc3)c2cc1OC,-10,0,-3,-37*,2
CC1CCN(CCOc2ccccc2-c2ccccc2)CC1,-6,0,10,-18,2
CCC(C(=O)OCC(=O)NC(=O)c1ccccc1OC)c1ccccc1 (centres undefined),-1,0,6,-2,8
c1ccc(-c2ccccc2OCCCCN2CCCCC2)cc1,-6,-1,-1,-8,9

# High-throughput results: PubChem, National Center for Advancing Translational Sciences (NCATS)
